Out of some 290,000 compounds screened, about 2,700 (0.93%) were called active. The rule behind the calls is not given here. The entries come from a sample that favours actives as a whole.
Molecular target: Eukaryotic translation initiation factor 4H (Homo sapiens) (UniProt Q15056)
Experiment: human eIF4H binding inhibitors, primary screen, translation initiation inhibitor project, biochemical, uHTS, fluorescence polarization (AID 2012);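 note: calls also rest on retests at 20 µM and on dose response follow-up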
Conditions: eIF4H fluorescence polarization binding assay, stronger effect = higher value

| SMILES | inhibition (at 35 µM) | inhibition (confirmation average, at 20 µM) [%] |
| --- | --- | --- |
| Cc1cccn2c(=O)c(C=O)c(Nc3ccc(S(N)(=O)=O)cc3)nc12 | -1.8% (inactive) | – |
| CC1CN(C(=O)c2ccccc2NS(=O)(=O)c2cccc([N+](=O)[O-])c2)CC(C)O1 (stereo not given) | -0.3% (active) | 95.9 |
| O=C(NCCS(=O)(=O)c1ccc(Br)cc1)c1ccccc1Cl | -7.2% (inactive) | – |
| Cc1ccc(NC(=O)C2CCN(S(=O)(=O)c3ccc4c(c3)NC(=O)CO4)CC2)cc1C | -7.3% (inactive) | – |
| O=C(Cn1cnc2ccccc21)N/N=C/c1ccco1 | 69.8% (inactive) | 2.9 |
| O=C(O)C1CCCCC1C(=O)N1CCN(S(=O)(=O)c2ccc(F)cc2)CC1 (stereo not given) | -6.9% (inactive) | – |
| O=S(=O)(c1ccc(Br)cc1)N1CCC(c2nc3ccccc3[nH]2)CC1 | -8.2% (inactive) | – |
| COc1ccc(OC)c(Nc2nc(-c3ccc(O)c(O)c3)cs2)c1 | 65.5% (active) | – |
| COCCCNC(=O)Cc1ccc(-n2c(C)nc3cccnc32)cc1 | 63.6% (inactive) | 13.7 |
| c1ccc(C2=Nc3cccc4cccc(c34)N2)cc1 | -0.5% (inactive) | – |
| COc1ccc(OCc2cc(C(=O)NCC3(C)COC3)no2)c(Cl)c1 | -2.3% (inactive) | – |
| COc1ccc(C(C)=O)cc1CSc1nc2nc(C)cc(C)n2n1 | 1.9% (inactive) | – |
| CCCc1ccc(OCC(O)CN2CCN(CCO)CC2)cc1 (stereo not given) | -2.4% (inactive) | – |
| O=c1c(-c2cccc(Cl)c2)c[nH]n1-c1ccccc1 | 4.3% (inactive) | – |
| COc1ccc(NC(=O)CCN2C(=O)/C(=C/c3ccc4c(c3)OCO4)SC2=S)cc1 | 5.7% (inactive) | – |
| CCOC(=O)N1CC=C2C(C#N)=C(N)C(C#N)(C#N)[C@H](c3cccs3)[C@H]2C1 | 63.3% (active) | – |
| COc1ccc(C(C)NC(=S)NC2CCCCC2)cc1OC (stereo not given) | -7.9% (inactive) | – |
| Cc1ccc(NC(=O)Nc2cccnc2)cc1 | 2.1% (inactive) | – |
| NC(=O)c1c(Nc2nc3c(F)cccc3s2)sc2c1CCCC2 | 72.6% (active) | 99.1 |
| CC(C)NC(=O)C(=O)N/N=C/c1ccco1 | -8.2% (inactive) | – |
| Cc1ccc(OCCCCc2c(C)n[nH]c2C)cc1 | -10.3% (inactive) | – |
| Cc1cc(C)cc(OCC(=O)NNC(=O)CCN2C(=O)c3ccccc3C2=O)c1 | 2.3% (active) | 87.4 |
| O=C(O)c1cc(S(=O)(=O)NC2CCCc3ccccc32)ccc1O (stereo not given) | -2.4% (inactive) | – |
| O=C(CCc1nnc2ccc(NCc3ccco3)nn12)Nc1cc(F)ccc1F | 75.2% (active) | 75.7 |
| COc1ccc(CSc2nnnn2-c2ccc(O)cc2)cc1F | -12% (inactive) | – |
| O=C(COC(=O)c1cnc(Cl)c(Cl)c1)NCc1ccco1 | -1.2% (inactive) | – |
| COc1ccc(S(=O)(=O)NCCCCOc2ccc(Cl)cc2)cc1 | 25.8% (inactive) | – |
| FC(F)(F)C1CCCN(c2nsc3ccccc23)C1 (stereo not given) | -3.8% (inactive) | – |
| Cn1c(=O)[nH]c(=O)c2c1nc(N1CCN(C(c3ccccc3)c3ccccc3)CC1)n2CCO | 0.3% (inactive) | – |

Source: PubChem BioAssay AID2012 (Sanford-Burnham Center for Chemical Genomics, 2009)
